Source: PubChem
Compounds with a hit are over-represented: about 2.1% of the library has one in this group of screens.
p53 PUMA act: mutant p53 pathway reactivation; AID 624151; SW480 PUMA-promoter luciferase; actives 1.5% (n = 28,000); activation, % at 9.98 µM; in the data active = activation above about 52%
ID4 binder: binders of human ID4 protein; P47928; small molecule microarray, Flag-ID4 binding, fluorescence F/B; calls only; actives 1.2% (n = 31,000); AID 624137; call rule not given here;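 note: a binder raises fluorescence above local background on the spot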
STK33 inh: blocks human STK33 kinase activity; Q9BYT3; ADP-Glo luminescence, MBP substrate; inhibition, % at 12.5 µM; actives 0.44% (n = 27,000); AID 2322; in the data active = inhibition above about 20%
Target sequence (Q9BYT3 whole entry, looked up): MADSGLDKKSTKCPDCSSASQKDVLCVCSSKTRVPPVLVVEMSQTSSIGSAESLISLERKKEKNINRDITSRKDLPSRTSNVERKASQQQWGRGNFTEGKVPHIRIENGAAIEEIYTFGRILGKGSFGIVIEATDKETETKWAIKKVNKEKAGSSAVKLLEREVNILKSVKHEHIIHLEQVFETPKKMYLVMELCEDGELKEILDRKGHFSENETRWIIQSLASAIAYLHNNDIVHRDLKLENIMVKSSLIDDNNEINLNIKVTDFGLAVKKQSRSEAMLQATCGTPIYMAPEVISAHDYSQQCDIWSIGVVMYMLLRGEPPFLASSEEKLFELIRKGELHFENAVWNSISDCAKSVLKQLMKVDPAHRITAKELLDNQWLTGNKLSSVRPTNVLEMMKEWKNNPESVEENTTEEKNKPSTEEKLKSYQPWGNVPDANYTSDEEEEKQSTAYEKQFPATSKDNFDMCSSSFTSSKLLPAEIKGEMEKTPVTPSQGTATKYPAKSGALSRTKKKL
Starred values were filed as active, the others as inactive; i = inactive; ? = inconclusive; nt = no result shown; + = active, no number.

SMILES	p53 PUMA act	ID4 binder	STK33 inh
Cc1ccc(S(=O)(=O)Nc2ccc3c(c2)C(=O)N([C@H](C)CO)C[C@H](C)[C@@H](CN(C)Cc2ccncc2)OCCCC[C@@H](C)O3)cc1	nt	nt	-1
C[C@H]1CN([C@@H](C)CO)C(=O)c2cc(-c3cccnc3)cnc2O[C@@H]1CN(C)C	nt	+	nt
O=c1c(-c2c(O)cc(O)c3c(=O)cc(-c4ccc(O)cc4)oc23)c(-c2ccc(O)cc2)oc2cc(O)cc(O)c12	nt	nt	3
Cn1cnc(S(=O)(=O)N[C@H]2C=C[C@@H](CC(=O)NCC3CCCCC3)O[C@@H]2CO)c1	nt	i	nt
COCCOC(=O)N1C(=O)[C@@]2(c3cc(C#Cc4ccc(OC)cc4)ccc31)[C@H](C(=O)N1CCc3cc(OC)c(OC)cc3C1)[C@H]1C(=O)O[C@H](c3ccccc3)[C@H](c3ccccc3)N1[C@@H]2c1ccccc1OCCO	nt	+	18
COC(=O)c1cc(OC)c(OC)cc1NC(=O)CSc1nc2ccccc2o1	105*	i	2
COC1CC(O[C@H]2CC[C@]3(C)C4CC[C@@]5(C)C(=O)[C@]4(CC[C@@H]3C2)CC[C@@H]5C2=CC(=O)OC2)OC(C)C1OC1OC(COC2OC(CO)C(O)C(O)C2O)C(O)C(O)C1O (stereo partly specified)	-65	i	1
COc1cc(O)c(C(=O)/C=C/c2ccc(O)c(OC)c2)c(OC)c1	nt	nt	51*
Cc1ccc(C(=O)CSc2nc(C)nc3sc4c(c23)CCCC4)cc1	-4	i	0
NS(=O)(=O)C#Cc1ccccc1	-31	i	nt
O=C(CSc1nnnn1-c1ccccc1)Nc1cc(Cl)ccc1C(=O)O	-6	i	4
Cn1c(SCc2nc(-c3cccs3)no2)nnc1-c1ccco1	-11	+	0
Cc1ccc(S(=O)(=O)N(C)C[C@@H]2Oc3ccc(NC(=O)CCN4CCOCC4)cc3CC(=O)N([C@@H](C)CO)C[C@@H]2C)cc1	nt	nt	-1
COC(=O)c1ccc(OCC(O)Cn2c(C)nc3ccccc32)cc1 (stereo unspecified)	3	+	0
O=C(Cc1ccccc1)N[C@@H]1C=C[C@H](CC(=O)N2CCCCC2)O[C@@H]1CO	nt	i	nt
C/C=C/c1ccc2c(c1)O[C@H](CN(C)CCC)[C@H](C)CN([C@@H](C)CO)S2(=O)=O	-2	i	nt
Cc1ccc(S(=O)(=O)N(C)C[C@H]2OCCCC[C@@H](C)Oc3ccc(NC(=O)C4CCCCC4)cc3C(=O)N([C@H](C)CO)C[C@@H]2C)cc1	nt	nt	-27
Cc1ccc(-c2cnc(-c3ccc(Br)cc3)o2)cc1	72*	i	nt
C[C@H](CO)N1C[C@H](C)[C@H](CN(C)Cc2cncnc2)Oc2cc(-c3ccncc3)ccc2S1(=O)=O	-8	+	nt
CC(=O)c1cccc(NC(=O)CCN2C(=O)c3ccccc3C2=O)c1	21	i	-2
COc1ccc(/C=C2\Oc3cc(O)cc(O)c3C2=O)cc1O	3	i	31*
C/C(=C/CCC(CO)C1CCC2(C)C3CCC4C(C)(C)C(OC5OC(CO)C(O)C(O)C5O)CC(O)C45CC35CCC12C)COC1OC(CO)C(O)C(O)C1O (stereo unspecified)	12	i	-5
O=C(NCCNC(=O)c1ccco1)c1ccco1	1	i	0
C[C@H](CO)N1C[C@H](C)[C@H](CN(C)C(=O)c2cc(-c3ccccc3)on2)OCc2cnnn2CCCC1=O	nt	nt	-4
C[C@H](CO)N1C[C@H](C)[C@H](CN(C)C(=O)Nc2ccc(F)cc2)Oc2ccc(NS(=O)(=O)c3cccs3)cc2C1=O	-4	i	nt
SMILES	p53 PUMA act	ID4 binder	STK33 inh
Nc1ccc(-c2nnc(SCC(=O)c3ccc(F)cc3)n2-c2ccccc2)cc1	23	i	2
Cc1c(C(=O)Nc2nnc(SCc3ccccc3F)s2)oc2ccccc12	24	i	8
O=C(Nc1ccccc1C(=O)OCc1cccc(C(=O)c2ccccc2)c1)c1ccccc1	6	i	4
O=S(=O)(c1cccc2cccnc12)N1CCN(Cc2ccc(OCCO)cc2)CC1	nt	+	0
COc1ccc([Si](C)(C)[C@@H]2[C@@H](CCO)O[C@]3(C(=O)N(Cc4cccc(N5CCOC5=O)c4)c4ccccc43)[C@H]2C)cc1	nt	i	18
COc1cc(S(=O)(=O)n2cnc3ccccc32)c(OC)cc1Cl	-2	i	4
COc1ccc(CN(C)C[C@@H]2Oc3ccc(NC(=O)Cc4cn(C)c5ccccc45)cc3C(=O)N([C@H](C)CO)C[C@@H]2C)cc1	-7	i	nt
C[C@@H]1CCCCO[C@@H](CN(C)S(=O)(=O)c2cccs2)[C@@H](C)CN([C@H](C)CO)C(=O)c2cc(NS(C)(=O)=O)ccc2O1	6	i	-1
Cc1noc(C)c1S(=O)(=O)Nc1ccc2c(c1)C(=O)N([C@@H](C)CO)C[C@@H](C)[C@@H](CN(C)C(=O)Nc1ccccc1)O2	1	i	nt
Cc1ccc(NC(=O)CSc2nnc(-c3ccc(C(C)(C)C)cc3)o2)c(C)c1	-7	i	-4
CNC[C@@H]1Oc2ccc(NC(=O)Nc3ccc4c(c3)OCO4)cc2C(=O)N([C@@H](C)CO)C[C@H]1C	5	+	nt
Cc1noc(C)c1NC(=O)N(C)C[C@@H]1OCCCC[C@H](C)Oc2ccc(NS(=O)(=O)c3cccs3)cc2C(=O)N([C@@H](C)CO)C[C@@H]1C	-2	+	nt
COCCSc1nnc(NC(=O)c2sc3ccccc3c2Cl)s1	67*	i	-1
COc1ccc(NC(=O)Nc2ccc3c(c2)[C@@H]2C[C@@H](CC(=O)NCc4ccccc4F)O[C@@H](CO)[C@@H]2O3)cc1	0	nt	nt
CC(C)NC(=O)Nc1ccc2c(c1)C(=O)N([C@@H](C)CO)C[C@@H](C)[C@@H](CN(C)C(=O)Nc1ccc(C(F)(F)F)cc1)O2	nt	nt	-3
CNC[C@@H]1OCCCC[C@H](C)Oc2ccc(NS(=O)(=O)c3cn(C)cn3)cc2C(=O)N([C@@H](C)CO)C[C@@H]1C	2	+	nt
COc1cc(/C=C/C(=O)NCC(O)c2ccc(O)cc2)ccc1O (stereo unspecified)	16	nt	-3
Cc1occc1-c1nnc(SCC(=O)Nc2cccc(Cl)c2)n1-c1ccccc1	4	i	3
COC(=O)c1ccc(COc2ccc3c(C)cc(=O)oc3c2)o1	63*	i	-5
Cc1noc(C)c1NC(=O)N(C)C[C@@H]1OCCCC[C@H](C)Oc2ccc(NS(=O)(=O)c3cn(C)cn3)cc2C(=O)N([C@@H](C)CO)C[C@H]1C	5	i	nt
C[C@H](CO)N1C[C@H](C)[C@@H](CN(C)C(=O)Nc2ccccc2F)Oc2cc(-c3ccc(C(=O)N(C)C)cc3)ccc2S1(=O)=O	-8	+	nt
C[C@@H]1CN([C@@H](C)CO)C(=O)c2cc(NC(=O)c3ccncc3)ccc2O[C@@H](C)CCCCO[C@@H]1CN(C)C(=O)CCCN(C)C	4	i	nt
O=C(COc1ccc(Br)cc1)Nc1cccc(-c2nnc(-c3ccccc3)o2)c1	109*	i	-2
COc1cc(C)c2c(=O)cc(-c3ccccc3)oc2c1	85*	i	1
COc1ccc(N2C(=O)CC(SCC(=O)Nc3ccc(C)cc3)C2=O)cc1 (stereo unspecified)	-8	i	-7
SMILES	p53 PUMA act	ID4 binder	STK33 inh
COc1ccc2[nH]c3c(OC)ncnc3c2c1	81*	i	nt
C[C@H](CO)N1C[C@H](C)[C@@H](CN(C)C(=O)Cc2cccnc2)Oc2ncc(C#CC3(O)CCCC3)cc2C1=O	nt	i	nt
CNC[C@@H]1Oc2ccc(NS(=O)(=O)c3cccs3)cc2CC(=O)N([C@H](C)CO)C[C@H]1C	-3	+	-1
O=C(CSc1nc2ccccc2s1)Nc1ccc(N2CCOCC2)c(Cl)c1	0	i	-4
Cc1ccc(C(=O)NCCN2CCOCC2)cc1S(=O)(=O)N1CCCCC1	6	i	0
Cc1cc(OCC(=O)Nc2cccc(-c3nnc(-c4ccccc4)o3)c2)cc(C)c1Cl	?	i	-2
C[C@H]1CN([C@@H](C)CO)C(=O)c2cc(NC(=O)Cc3cn(C)c4ccccc34)ccc2O[C@H]1CN(C)C(=O)Nc1ccccc1	-7	+	nt
COc1ccccc1-c1ccc2c(c1)O[C@H](CN(C)Cc1ccc3c(c1)OCO3)[C@H](C)CN([C@@H](C)CO)S2(=O)=O	-18	i	nt
CNC[C@@H]1OCCCC[C@@H](C)Oc2ccc(NC(=O)Nc3ccc4c(c3)OCO4)cc2C(=O)N([C@H](C)CO)C[C@@H]1C	nt	nt	0
COC(=O)Cc1c(C)c2cc(Cl)c(OC(C)C(C)=O)cc2oc1=O (stereo unspecified)	68*	i	-3
